For one assay, the target named is HSP90B1. Briefly: pooled miR-30 sensor sort-seq; sequence = guide strand. As to conditions: shRNA.
Sequence TTTATCATCAGCAATCTTCTTG came in with a sensor-assay potency score (higher = more potent) of 0.391. TTTCATCGAACTTCACTCCTTC registered a sensor-assay potency score (higher = more potent) of 0.873.

As to TTTTACATCAAGAATAGTCAGT, the sensor-assay potency score (higher = more potent) is 0.0481. TTTTGAAGTGACAATAACCTTA gave a sensor-assay potency score (higher = more potent) of 0.45. In turn, TATCATTGTATTTATCATCAGC came in with a sensor-assay potency score (higher = more potent) of -0.644.

TTTGTGATGCATTTAATCCATC returned a sensor-assay potency score (higher = more potent) of -1.31. In turn, TTAAAAACTCGCTTGTCCCAGA gave a sensor-assay potency score (higher = more potent) of 0.327. Sequence TTTTTAACCAACTCTTCTCTGG showed a sensor-assay potency score (higher = more potent) of -0.121. The same measure, in the same setting: under TTCTTGATCATGTCCAGCGTTT stands -0.303.

Sequence TTGCTGAAGAGTCTCGCGGGAA showed a sensor-assay potency score (higher = more potent) of -0.855. On to TTTGAAGTGACAATAACCTTAT, for which the sensor-assay potency score (higher = more potent) is -0.631.

TTCATCGTCAGCTCTGACCGAC returned a sensor-assay potency score (higher = more potent) of 0.128.

A further assay has as its target HSPA1A. Described as above. Conditions: shRNA.
Regarding TTCTTCTTGTCGGCCTCGCTGA, the sensor-assay potency score (higher = more potent) is -0.634. TTCAACATTGCAAACACAGGAA: the sensor-assay potency score (higher = more potent) is 0.422. On to TTGACACTTGTCCAGCACCTTC, for which the sensor-assay potency score (higher = more potent) is -1.05.

The values above are taken from the OligoGym collection.
Note: reference of the scale not given here.
